Data on 1 sequence can be found in PMC7862700, “An all-to-all approach to the identification of sequence-specific readers for epigenetic DNA modifications on cytosine”.

What all share (test): DAPPL (digital affinity profiling via proximity ligation, sequencing); 10 mM Tris-HCl pH 7.5, 50 mM NaCl, 1 mM DTT, 4% glycerol, room temperature, 30 min; GST-TFs on glutathione beads, 16-mer random dsDNA library, 0.1% formaldehyde crosslink after washing; high values mean tight binding
In test [1] the target is T1, FEV (Homo sapiens, UniProt Q99581 1-238).
T1 sequence: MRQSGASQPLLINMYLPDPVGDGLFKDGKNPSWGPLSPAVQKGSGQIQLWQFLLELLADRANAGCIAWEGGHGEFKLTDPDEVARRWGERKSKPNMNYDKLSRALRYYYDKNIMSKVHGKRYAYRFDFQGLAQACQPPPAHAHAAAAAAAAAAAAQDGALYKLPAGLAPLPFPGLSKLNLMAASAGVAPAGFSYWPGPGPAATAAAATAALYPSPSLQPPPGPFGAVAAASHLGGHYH
The note with it: protein: recombinant; tags: N-terminal GST; dsDNA, one strand shown. In outline:
(§1)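 In yeast, human transcription factors were expressed with a GST fusion, then pulled down on glutathione beads and given DNA barcodes. Pooled with a tag-only sample, they were exposed to 200 nmole of a 16-mer random double-stranded DNA library (Tris/NaCl/DTT/glycerol buffer, room temperature, 30 min), washed, crosslinked with 0.1% formaldehyde, proximity-ligated using BsaI/T4 ligase for 1 h at 37 °C, PCR-amplified and read on an Illumina NextSeq500. Each hexamer's frequency of reads for a factor, divided by the matching frequency for the tag-only sample, gives the binding signal.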

The target of test [2] is ETV5 (Homo sapiens, UniProt P41161 1-510). Conditions: protein: recombinant; tags: N-terminal GST; dsDNA, one strand shown. In outline:
as §1

Test [3] deals with HSF1 (Homo sapiens, UniProt Q00613 1-529). Conditions: protein: recombinant; tags: N-terminal GST; chain copies: 3; dsDNA, one strand shown. In outline:
as §1

Test [4] addresses T2, SPIC (Homo sapiens, UniProt Q8N5J4 1-248).
T2 sequence: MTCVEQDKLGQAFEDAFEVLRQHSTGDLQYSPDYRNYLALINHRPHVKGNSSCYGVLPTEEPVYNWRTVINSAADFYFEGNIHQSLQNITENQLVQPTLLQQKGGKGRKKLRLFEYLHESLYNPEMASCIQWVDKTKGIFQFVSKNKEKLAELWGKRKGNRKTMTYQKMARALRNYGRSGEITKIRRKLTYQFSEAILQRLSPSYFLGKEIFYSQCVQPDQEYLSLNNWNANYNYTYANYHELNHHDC
Conditions: protein: recombinant; tags: N-terminal GST; dsDNA, one strand shown. The gist of the method: as §1

For test [5], the target named is ELF4 (Homo sapiens, UniProt Q99607 1-663). Conditions: protein: recombinant; tags: N-terminal GST; dsDNA, one strand shown. In outline: as §1
Test [6] concerns the target T3, ELK4 (Homo sapiens, UniProt P28324-2 1-405).
T3 sequence: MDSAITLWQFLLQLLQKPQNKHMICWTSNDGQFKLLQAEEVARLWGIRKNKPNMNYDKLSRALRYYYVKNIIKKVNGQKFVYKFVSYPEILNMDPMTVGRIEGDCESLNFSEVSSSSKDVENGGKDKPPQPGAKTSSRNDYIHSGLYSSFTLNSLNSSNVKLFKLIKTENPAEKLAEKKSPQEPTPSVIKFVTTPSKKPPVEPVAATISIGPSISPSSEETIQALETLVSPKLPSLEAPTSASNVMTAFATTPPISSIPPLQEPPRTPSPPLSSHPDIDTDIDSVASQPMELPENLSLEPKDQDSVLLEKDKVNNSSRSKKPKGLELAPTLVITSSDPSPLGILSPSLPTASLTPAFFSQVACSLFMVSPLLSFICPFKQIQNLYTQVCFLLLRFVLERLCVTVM
Conditions: protein: recombinant; tags: N-terminal GST; dsDNA, one strand shown. The gist of the method: as §1

The target in test [7] is T4, ETV2 (Homo sapiens, UniProt O00321 1-342).
T4 sequence: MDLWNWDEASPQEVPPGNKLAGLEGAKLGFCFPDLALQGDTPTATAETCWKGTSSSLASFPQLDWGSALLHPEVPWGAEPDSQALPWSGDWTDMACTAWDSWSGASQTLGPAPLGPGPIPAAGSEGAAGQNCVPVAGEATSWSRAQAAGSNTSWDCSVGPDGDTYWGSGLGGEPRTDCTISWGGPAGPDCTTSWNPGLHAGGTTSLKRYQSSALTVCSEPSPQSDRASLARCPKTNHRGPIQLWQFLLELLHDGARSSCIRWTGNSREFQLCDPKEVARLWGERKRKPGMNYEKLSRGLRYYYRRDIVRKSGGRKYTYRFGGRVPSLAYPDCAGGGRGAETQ
The note with it: protein: recombinant; tags: N-terminal GST; dsDNA, one strand shown. The gist of the method:
as §1

For test [8], the target named is T5, ELF3 (Homo sapiens, UniProt P78545 1-371).
T5 sequence: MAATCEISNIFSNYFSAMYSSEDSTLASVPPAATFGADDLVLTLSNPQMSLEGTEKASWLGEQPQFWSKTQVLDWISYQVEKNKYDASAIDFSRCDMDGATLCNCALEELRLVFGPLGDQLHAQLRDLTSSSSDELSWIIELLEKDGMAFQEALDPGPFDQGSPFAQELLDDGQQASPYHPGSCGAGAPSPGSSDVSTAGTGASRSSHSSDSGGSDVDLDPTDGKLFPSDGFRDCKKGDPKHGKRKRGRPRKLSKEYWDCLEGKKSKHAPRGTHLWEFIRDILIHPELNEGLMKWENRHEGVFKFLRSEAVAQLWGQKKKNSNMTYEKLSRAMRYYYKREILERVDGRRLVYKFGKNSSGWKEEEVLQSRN
Conditions: protein: recombinant; tags: N-terminal GST; dsDNA, one strand shown. In outline: as §1

For test [9], the target named is CRX (Homo sapiens, UniProt O43186 1-299). The note with it: protein: recombinant; tags: N-terminal GST; dsDNA, one strand shown. The gist of the method:
as §1

In test [10] the target is ETV1 (Homo sapiens, UniProt P50549 1-477). The note with it: protein: recombinant; tags: N-terminal GST; dsDNA, one strand shown. The gist of the method:
as §1

In test [11] the target is T6, ERF (Homo sapiens, UniProt P50548 1-548).
T6 sequence: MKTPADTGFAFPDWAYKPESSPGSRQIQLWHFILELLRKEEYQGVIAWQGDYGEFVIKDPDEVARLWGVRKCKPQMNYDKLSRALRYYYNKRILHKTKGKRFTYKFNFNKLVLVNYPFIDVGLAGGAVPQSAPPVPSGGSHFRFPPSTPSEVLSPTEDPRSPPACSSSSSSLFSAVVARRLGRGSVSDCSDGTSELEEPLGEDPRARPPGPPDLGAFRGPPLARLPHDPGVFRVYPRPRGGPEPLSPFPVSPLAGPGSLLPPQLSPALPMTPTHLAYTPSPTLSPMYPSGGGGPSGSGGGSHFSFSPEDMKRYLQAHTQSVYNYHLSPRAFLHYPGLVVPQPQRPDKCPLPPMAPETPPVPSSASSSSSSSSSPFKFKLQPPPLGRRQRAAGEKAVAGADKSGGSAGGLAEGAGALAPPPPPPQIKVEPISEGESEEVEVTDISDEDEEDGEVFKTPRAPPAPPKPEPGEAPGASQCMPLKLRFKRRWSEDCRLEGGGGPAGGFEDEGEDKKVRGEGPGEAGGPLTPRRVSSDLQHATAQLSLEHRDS
Conditions: protein: recombinant; tags: N-terminal GST; dsDNA, one strand shown. The gist of the method:
as §1

Test [12] deals with T7, ETV3L (Homo sapiens, UniProt Q6ZN32 1-361).
T7 sequence: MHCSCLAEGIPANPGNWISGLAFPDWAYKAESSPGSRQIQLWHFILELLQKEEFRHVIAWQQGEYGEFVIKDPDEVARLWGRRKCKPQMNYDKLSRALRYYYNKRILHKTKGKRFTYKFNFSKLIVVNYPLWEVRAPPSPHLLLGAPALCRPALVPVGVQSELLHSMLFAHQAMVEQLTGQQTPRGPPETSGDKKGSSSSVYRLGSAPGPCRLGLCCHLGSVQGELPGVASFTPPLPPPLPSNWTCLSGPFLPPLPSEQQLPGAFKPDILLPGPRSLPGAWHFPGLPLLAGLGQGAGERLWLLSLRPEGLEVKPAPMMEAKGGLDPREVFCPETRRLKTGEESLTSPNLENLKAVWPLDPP
The note with it: protein: recombinant; tags: N-terminal GST; dsDNA, one strand shown. In outline: as §1

The target of test [13] is T8, ETS2 (Homo sapiens, UniProt P15036 1-469).
T8 sequence: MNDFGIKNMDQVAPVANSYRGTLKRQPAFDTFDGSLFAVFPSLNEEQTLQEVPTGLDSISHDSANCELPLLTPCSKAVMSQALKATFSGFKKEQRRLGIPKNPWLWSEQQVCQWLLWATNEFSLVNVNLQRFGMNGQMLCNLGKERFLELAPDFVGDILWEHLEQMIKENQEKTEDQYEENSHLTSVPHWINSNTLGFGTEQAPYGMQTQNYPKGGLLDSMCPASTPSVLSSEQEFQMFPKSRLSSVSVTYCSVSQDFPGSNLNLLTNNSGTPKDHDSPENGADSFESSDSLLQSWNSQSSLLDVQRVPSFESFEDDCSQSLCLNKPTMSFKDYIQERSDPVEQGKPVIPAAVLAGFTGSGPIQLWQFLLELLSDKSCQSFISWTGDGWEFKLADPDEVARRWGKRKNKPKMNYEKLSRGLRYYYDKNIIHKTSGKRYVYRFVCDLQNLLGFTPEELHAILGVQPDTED
The note with it: protein: recombinant; tags: N-terminal GST; dsDNA, one strand shown. The gist of the method: as §1

For test [14], the target named is T9, SPDEF (Homo sapiens, UniProt O95238 1-335).
T9 sequence: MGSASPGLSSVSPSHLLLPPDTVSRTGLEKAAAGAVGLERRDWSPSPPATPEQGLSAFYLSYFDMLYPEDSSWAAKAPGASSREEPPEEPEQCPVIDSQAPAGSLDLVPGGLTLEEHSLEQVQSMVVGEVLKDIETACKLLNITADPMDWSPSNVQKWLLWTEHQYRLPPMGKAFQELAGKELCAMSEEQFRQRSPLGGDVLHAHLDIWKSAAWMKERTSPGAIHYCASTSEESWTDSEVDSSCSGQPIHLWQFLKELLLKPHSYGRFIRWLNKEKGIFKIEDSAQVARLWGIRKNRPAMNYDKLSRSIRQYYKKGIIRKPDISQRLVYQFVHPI
Conditions: protein: recombinant; tags: N-terminal GST; dsDNA, one strand shown. In outline:
as §1

Test [15] addresses T10, ETV7 (Homo sapiens, UniProt Q9Y603 1-341).
T10 sequence: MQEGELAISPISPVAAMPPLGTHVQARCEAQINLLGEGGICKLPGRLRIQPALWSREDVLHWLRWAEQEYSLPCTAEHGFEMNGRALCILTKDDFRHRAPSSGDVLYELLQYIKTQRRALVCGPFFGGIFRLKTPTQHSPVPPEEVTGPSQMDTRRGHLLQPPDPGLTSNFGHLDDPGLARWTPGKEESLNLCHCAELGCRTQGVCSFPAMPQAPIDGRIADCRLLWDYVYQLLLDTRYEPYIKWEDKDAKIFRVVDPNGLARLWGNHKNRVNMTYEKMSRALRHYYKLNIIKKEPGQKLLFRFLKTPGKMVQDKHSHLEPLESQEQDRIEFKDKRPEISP
Conditions: protein: recombinant; tags: N-terminal GST; dsDNA, one strand shown. In outline:
as §1

Test [16] deals with T11, ELF5 (Homo sapiens, UniProt Q9UKW6-2 1-255).
T11 sequence: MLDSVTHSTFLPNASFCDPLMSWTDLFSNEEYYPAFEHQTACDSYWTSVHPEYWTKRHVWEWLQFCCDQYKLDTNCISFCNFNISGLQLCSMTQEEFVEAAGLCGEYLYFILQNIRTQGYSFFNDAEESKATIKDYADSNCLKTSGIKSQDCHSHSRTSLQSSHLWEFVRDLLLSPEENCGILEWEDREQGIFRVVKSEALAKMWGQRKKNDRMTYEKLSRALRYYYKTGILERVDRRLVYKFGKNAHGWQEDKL
Conditions: protein: recombinant; tags: N-terminal GST; dsDNA, one strand shown. The gist of the method:
as §1

Test [17] has as its target T12, ETV3 (Homo sapiens, UniProt P41162-2 1-143).
T12 sequence: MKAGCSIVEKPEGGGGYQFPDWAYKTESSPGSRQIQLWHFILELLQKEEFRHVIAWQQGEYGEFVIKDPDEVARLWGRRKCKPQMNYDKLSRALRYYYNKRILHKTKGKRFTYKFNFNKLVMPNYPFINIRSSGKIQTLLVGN
The note with it: protein: recombinant; tags: N-terminal GST; dsDNA, one strand shown. The gist of the method: as §1

Test [18] concerns the target ETV6 (Homo sapiens, UniProt P41212 1-452). The note with it: protein: recombinant; tags: N-terminal GST; dsDNA, one strand shown. The gist of the method:
as §1

Sequence of ELF4 (Q99607 whole entry): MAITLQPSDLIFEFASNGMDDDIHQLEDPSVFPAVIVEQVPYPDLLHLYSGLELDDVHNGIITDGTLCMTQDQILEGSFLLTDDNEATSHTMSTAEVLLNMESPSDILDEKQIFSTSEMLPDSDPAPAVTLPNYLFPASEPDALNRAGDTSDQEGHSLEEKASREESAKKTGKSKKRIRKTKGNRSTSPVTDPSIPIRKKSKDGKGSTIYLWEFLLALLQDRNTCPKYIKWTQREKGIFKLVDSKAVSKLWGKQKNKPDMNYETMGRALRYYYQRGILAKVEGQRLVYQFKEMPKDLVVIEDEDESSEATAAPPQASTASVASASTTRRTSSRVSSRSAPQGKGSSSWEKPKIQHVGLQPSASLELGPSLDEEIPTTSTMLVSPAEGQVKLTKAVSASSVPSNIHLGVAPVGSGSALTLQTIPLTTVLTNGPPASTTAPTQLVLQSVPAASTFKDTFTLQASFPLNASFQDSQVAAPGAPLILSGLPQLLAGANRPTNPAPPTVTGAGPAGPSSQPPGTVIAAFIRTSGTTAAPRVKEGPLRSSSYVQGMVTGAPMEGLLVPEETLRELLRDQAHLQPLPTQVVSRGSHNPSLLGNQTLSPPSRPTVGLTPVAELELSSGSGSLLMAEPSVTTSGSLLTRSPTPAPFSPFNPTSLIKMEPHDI
Sequence of ETV5 (P41161 whole entry): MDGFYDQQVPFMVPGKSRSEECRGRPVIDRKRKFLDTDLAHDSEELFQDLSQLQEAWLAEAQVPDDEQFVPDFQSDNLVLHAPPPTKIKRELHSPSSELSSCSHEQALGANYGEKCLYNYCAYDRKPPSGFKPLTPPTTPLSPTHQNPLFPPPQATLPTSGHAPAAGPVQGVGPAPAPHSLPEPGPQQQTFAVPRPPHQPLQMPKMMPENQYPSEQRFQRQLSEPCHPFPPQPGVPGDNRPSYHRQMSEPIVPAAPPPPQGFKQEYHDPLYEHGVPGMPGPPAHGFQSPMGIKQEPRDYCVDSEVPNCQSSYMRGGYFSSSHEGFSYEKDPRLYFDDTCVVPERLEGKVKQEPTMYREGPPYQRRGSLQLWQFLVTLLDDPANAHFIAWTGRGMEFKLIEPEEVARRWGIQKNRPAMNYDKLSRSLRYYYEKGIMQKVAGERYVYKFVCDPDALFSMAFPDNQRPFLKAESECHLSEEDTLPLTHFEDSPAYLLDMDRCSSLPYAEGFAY
Sequence of HSF1 (Q00613 whole entry): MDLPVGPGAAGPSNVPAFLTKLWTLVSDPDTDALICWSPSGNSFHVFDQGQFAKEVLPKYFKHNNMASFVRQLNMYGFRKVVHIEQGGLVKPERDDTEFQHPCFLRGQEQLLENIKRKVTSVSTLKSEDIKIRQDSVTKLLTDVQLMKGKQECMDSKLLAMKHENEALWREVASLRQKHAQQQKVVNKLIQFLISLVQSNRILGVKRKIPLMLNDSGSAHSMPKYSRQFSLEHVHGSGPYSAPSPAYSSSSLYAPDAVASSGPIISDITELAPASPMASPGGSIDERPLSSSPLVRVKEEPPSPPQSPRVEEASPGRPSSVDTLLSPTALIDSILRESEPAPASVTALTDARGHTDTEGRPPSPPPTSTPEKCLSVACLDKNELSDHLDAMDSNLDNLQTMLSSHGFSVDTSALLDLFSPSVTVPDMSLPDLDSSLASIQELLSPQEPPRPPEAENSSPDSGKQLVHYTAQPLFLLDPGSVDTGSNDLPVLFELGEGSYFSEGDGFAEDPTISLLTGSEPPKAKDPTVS
Sequence of CRX (O43186 whole entry): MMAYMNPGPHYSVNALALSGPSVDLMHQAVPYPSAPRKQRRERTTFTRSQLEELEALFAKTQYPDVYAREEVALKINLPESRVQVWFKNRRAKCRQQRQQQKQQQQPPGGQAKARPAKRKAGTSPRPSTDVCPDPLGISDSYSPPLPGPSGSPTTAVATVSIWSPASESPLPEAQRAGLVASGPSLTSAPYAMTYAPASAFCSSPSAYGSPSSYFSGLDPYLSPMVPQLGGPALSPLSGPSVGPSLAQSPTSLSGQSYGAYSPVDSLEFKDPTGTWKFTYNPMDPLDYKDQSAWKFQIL
Sequence of ETV1 (P50549 whole entry): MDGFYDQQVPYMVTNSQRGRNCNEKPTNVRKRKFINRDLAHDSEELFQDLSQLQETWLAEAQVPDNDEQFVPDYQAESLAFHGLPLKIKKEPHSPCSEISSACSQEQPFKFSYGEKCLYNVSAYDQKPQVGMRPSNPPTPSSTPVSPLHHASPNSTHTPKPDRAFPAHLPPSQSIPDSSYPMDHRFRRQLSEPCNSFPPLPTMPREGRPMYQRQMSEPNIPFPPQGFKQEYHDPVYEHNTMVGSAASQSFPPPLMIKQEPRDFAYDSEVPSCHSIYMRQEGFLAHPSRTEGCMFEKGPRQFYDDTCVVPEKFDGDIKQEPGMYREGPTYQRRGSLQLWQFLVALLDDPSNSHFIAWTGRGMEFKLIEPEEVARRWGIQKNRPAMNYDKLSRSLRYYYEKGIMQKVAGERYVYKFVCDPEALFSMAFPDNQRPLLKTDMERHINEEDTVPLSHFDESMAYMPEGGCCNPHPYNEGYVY
Sequence of ETV6 (P41212 whole entry): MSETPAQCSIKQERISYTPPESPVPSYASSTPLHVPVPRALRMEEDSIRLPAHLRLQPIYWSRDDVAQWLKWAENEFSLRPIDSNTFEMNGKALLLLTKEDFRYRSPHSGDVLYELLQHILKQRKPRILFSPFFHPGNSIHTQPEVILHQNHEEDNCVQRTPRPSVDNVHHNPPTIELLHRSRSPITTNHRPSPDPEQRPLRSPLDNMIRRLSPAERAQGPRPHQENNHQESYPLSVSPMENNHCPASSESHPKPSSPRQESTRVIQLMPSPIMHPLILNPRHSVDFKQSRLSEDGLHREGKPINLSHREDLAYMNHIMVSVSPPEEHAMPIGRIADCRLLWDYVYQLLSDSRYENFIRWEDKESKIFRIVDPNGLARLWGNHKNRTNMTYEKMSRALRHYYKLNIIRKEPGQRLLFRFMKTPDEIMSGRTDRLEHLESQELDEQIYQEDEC

For the sequence TAAGTT, the binding signal was 1.24 fold enrichment (6-mer frequency, TF over GST control) in test [1]; 1.37 fold enrichment (6-mer frequency, TF over GST control) in [2]; 1.45 fold enrichment (6-mer frequency, TF over GST control) in test [3]; 1.36 fold enrichment (6-mer frequency, TF over GST control) in test [4]; 1.34 fold enrichment (6-mer frequency, TF over GST control) in test [5]; 1.22 fold enrichment (6-mer frequency, TF over GST control) in [6]. In addition, the binding signal is 1.25 fold enrichment (6-mer frequency, TF over GST control) in test [7]; 1.09 fold enrichment (6-mer frequency, TF over GST control) in test [8]; 1.94 fold enrichment (6-mer frequency, TF over GST control) in [9]; 1.34 fold enrichment (6-mer frequency, TF over GST control) in test [10]; 1.18 fold enrichment (6-mer frequency, TF over GST control) in [11]; 1.4 fold enrichment (6-mer frequency, TF over GST control) in [12]. The binding signal in [13] is 1.38 fold enrichment (6-mer frequency, TF over GST control); in test [14], 1.42 fold enrichment (6-mer frequency, TF over GST control); in test [15], 1.36 fold enrichment (6-mer frequency, TF over GST control); in test [16] it was 1.29 fold enrichment (6-mer frequency, TF over GST control); in [17], 1.27 fold enrichment (6-mer frequency, TF over GST control); in test [18] it was 1.49 fold enrichment (6-mer frequency, TF over GST control).
